Sampled rows, rich in hits. Any-hit rate of the full collection: about 13%.
CHOP inh: CHOP inhibition in unfolded protein response. hit rate 3.8% among 220,000. CHO-K1 CHOP-promoter luciferase, tunicamycin-induced, 15-18 h. inhibition, % at 10 µM. AID 2732;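 active = compounds that reduced the stress-induced luciferase reporter signal by more than about 70% of percent inhibition, limit read from the data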;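 also: 0% = tunicamycin plus vehicle and 100% = wells without tunicamycin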
L major viab: inhibitors of Leishmania major promastigote growth; inhibition, % at 10 µM; Leishmania major promastigotes, resazurin fluorescence viability; hit rate 9% among 200,000; AID 1063; in the data active = inhibition above about 50%;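 also: promastigotes grown with compound for 44 hours at 28 °C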
RAM network inh: blocks the yeast RAM network; S. cerevisiae dse1pr::URA3 reporter, 5-FOA growth OD615, 2 d; analog-sensitive cbk1-as2 kinase mutant strain; inhibition, % at 50 µM; hit rate 1.8% among 190,000; AID 868;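 active = inhibition above a set limit, 3 SD over mean compound inhibition, cut at about 8.4% in these data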;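 also: 0% = DMSO-only wells with no growth and 100% = 10 µM 1-NA-PP1 full growth; inhibition rescues growth on 5-FOA so higher OD means more RAM inhibition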
WT yeast gro inh: growth inhibition of WT yeast, mitochondrial fusion screen | mitochondrial fusion phenotypic screen, WT strain | hit rate 2.1% among 190,000 | inhibition, % at 10 µM; in the data active = inhibition above about 58%; tested in S. cerevisiae
The depositor's hits bear a star; nt = no result shown.

SMILES	CHOP inh	L major viab	RAM network inh	WT yeast gro inh
Cc1nn2c(CN(C(=O)COc3ccccc3)c3ccccc3)nnc2c2ccccc12	14	81*	2	-9
CCC(=O)Nc1ccc(-c2nnc(SCc3ccc(C(=O)Nc4nccs4)cc3)n2CC)cc1	30	-2	7	60*
O=C(SCC(O)C(O)CS)c1cccs1 (centres undefined)	1	nt	nt	nt
CCCCC1CCC(C(=O)NCc2ccc3c(c2)OCO3)CC1 (centres undefined)	83*	-7	1	1
O=C(Oc1c(-c2ccccc2Cl)oc2ccccc2c1=O)c1ccc(Cl)cc1	7	55*	4	18
O=C(NCc1ccccc1)c1cccc(NC(=O)c2ccco2)c1	18	98*	1	3
CN1CCN(CCCCOc2ccc(F)cc2)CC1	39	-5	1	-2
O=C(c1ccccc1F)N1CCC(N2CCCCCC2)CC1	8	73*	0	-10
CCOC(=O)N1CCN(c2cc(=O)n(-c3cccc(C)c3)c(=O)[nH]2)CC1	3	-5	2	2
CN(C)C(=O)CCc1nc(-c2ccc(C(C)(C)C)cc2)no1	44	-3	1	4
COc1ccc(-c2ccc(SCC(=O)c3ccccc3)nn2)cc1OC	30	61*	5	6
CCOC(=O)Cc1c(C)nc2c(-c3ccc(Cl)cc3)c(C)[nH]n2c1=O	18	95*	3	7
Cc1[nH]nc2c1C1(CCN(C(=O)c3ccccc3)CC1)C(C#N)=C(N)O2	-3	-2	2	-12
COc1ccc2nc(NC(=O)c3ccc4ncsc4c3)sc2c1	91*	49	4	21
COc1ccccc1-c1c(-c2ccc(O)cc2O)n[nH]c1C(F)(F)F	33	nt	nt	nt
COc1ccc(C(=O)CCN2CCc3cc(OC)c(OC)cc3C2)cc1	-20	67*	1	-14
COc1ccc(NC(=O)CN(C)CC(=O)Nc2ccccc2SC)cc1Cl	-5	7	0	0
COCCNC(=O)NC(=O)CSc1nc(C)c(C)c(C)n1	-17	-4	2	-15
O=C(Nc1nnc(-c2ccc3c(c2)CCCC3)o1)C1CCCCC1	84*	38	4	21
Cc1ccc(OCCCCN(C)Cc2ccccc2)c(Br)c1	-1	90*	1	58
CC1(C)N=C(SCC(=O)Nc2ccc(Cl)cc2)C(c2ccccc2)=N1	78*	35	0	34
CCN1C(=O)/C(=C/N2CC(C)CC(C)C2)SC1=S (centres undefined)	-13	0	9.7*	24
OCC1(O)OC[C@@H](O)[C@H]1O (some centres undefined)	-11	nt	nt	nt
CC(NC(=S)NCc1ccc(F)cc1)C12CC3CC(CC(C3)C1)C2 (centres undefined)	-21	13	6	77*
CCOC(=O)N1C=CC(C)=C[C@@H]2[C@@H](N3C(=O)c4ccccc4C3=O)C(=O)N21	46	-10	0	-20
SMILES	CHOP inh	L major viab	RAM network inh	WT yeast gro inh
O=C(Nc1ccccc1)N1CCCC(CNS(=O)(=O)Cc2ccccc2)C1 (centres undefined)	7	13	0	-4
O=C(CCNS(=O)(=O)c1ccc(Br)s1)NCc1ccc2c(c1)OCO2	32	6	2	-2
Cc1nc2ccc(S(=O)(=O)Nc3cc(-c4nc5cccnc5s4)ccc3C)cc2s1	-6	1	6	48
CCC(C)c1ccc(NC(=S)NC(C)C2CCCO2)cc1 (centres undefined)	0	4	0	66*
Cc1cccc(OCC(=O)N2CCN(C(=O)CCC3CCCC3)CC2)c1	-2	-3	0	11
N#Cc1nc(Cc2cccc3ccccc23)oc1NCCCn1ccnc1	10	59*	3	54
Cc1nc(NC(=O)c2ccco2)sc1-c1csc(Nc2ccc(Cl)cc2Cl)n1	-39	74*	4	71*
COc1ccccc1CNC(=O)c1ccc2nc3[nH]c4ccccc4c3nc2c1	100*	3	1	15
CC1=CC(C)(C)Nc2ccc(C)cc21	15	-3	1	25
COc1cc(OC)c2nc(C)c3c(c2c1)N(c1ccc(O)cc1)CC3	22	99*	-1	-4
COCCCNC(=O)CN(c1cc([N+](=O)[O-])ccc1OC)S(C)(=O)=O	17	-3	2	-13
CNC(=S)N1N=C(c2ccc(Br)cc2)CC1c1ccc(N(C)C)cc1 (centres undefined)	27	51*	2	16
O=S(=O)(Cc1ccccc1Cl)N1CCN(Cc2ccc3c(c2)OCO3)CC1	8	96*	0	-20
Cc1c(C(=O)O)c(C(=O)O)c2n1CCS2	-10	nt	nt	nt
COC(=O)C(C)NC(=S)N1CCN(c2c(F)cc3c(=O)c(C(=O)O)cn(C4CC4)c3c2OC)CC1C (centres undefined)	4	nt	nt	nt
CC(C)CC(=O)NC1(C(F)(F)F)C(=O)N(Cc2ccccc2)C2=C1C(=O)CC(C)(C)C2 (centres undefined)	6	26	0	9
CCOC(=O)c1ccc(N=c2sc(C(=O)OC)cc(=O)n2Cc2ccc3c(c2)OCO3)cc1	-3	100*	2	2
O=C1CC(c2ccc(F)cc2)CC2=C1C(c1ccc([N+](=O)[O-])o1)Nc1ccccc1N2 (centres undefined)	-4	nt	nt	nt
O=C(CCN1C(=O)C2C3CC(C(Br)C3Br)C2C1=O)OCC(=O)c1ccccc1 (centres undefined)	-4	15	4	-4
CC(=O)c1sc2nsc(SCCN3CCCC3)c2c1N	25	nt	nt	nt
CC(C)c1ccc(/C=N/n2cnnc2)cc1	-9	nt	nt	nt
O=C1/C(=C/c2cccnc2)Oc2cc(OS(=O)(=O)c3ccc(Cl)cc3)ccc21	78*	14	3	7
O=C(Nc1cccc2ncccc12)C(c1ccccc1)c1ccccc1	-7	19	2	-2
CC(C)c1csc(CN2CCC(N3CCC(C(=O)NCC4CCCO4)CC3)CC2)n1 (centres undefined)	-12	-7	0	-2
CC(=O)Nc1ccc(NC(=O)CSc2ccc(-c3ccco3)nn2)cc1	5	-3	2	-17
SMILES	CHOP inh	L major viab	RAM network inh	WT yeast gro inh
NC(=O)c1ccc(NC(=O)COC(=O)CCC(=O)c2ccc(Cl)cc2)cc1	7	-13	6	-12
Cc1nn(-c2ccccc2)c2c1C(c1ccc(O)c(O)c1)N1C(=N2)C(Nc2ccccc2)=Nc2ccccc21 (centres undefined)	5	90*	0	2
c1ccc(-c2ccc(C3=Nn4c(nnc4-c4cc(-c5ccccc5)n[nH]4)SC3)cc2)cc1	-32	28	4	27
C=CC[n+]1c(C)csc1Nc1ccc(C(=O)O)cc1	-10	-1	0	4
Cc1ccc(SC(C)C(=O)Nc2ccccc2C(=O)N2CCOCC2)cc1 (centres undefined)	-3	9	0	-10
Cn1c(=O)c(NC2CCCCC2)c2c3c(cccc31)C(=O)c1ccccc1-2	64	13	6	59*
COc1ccc(C2(c3ccc(O)cc3O)CC(c3ccccc3Cl)NC(=S)N2)cc1 (centres undefined)	-12	-11	1	-10
Cn1c(CNC(=O)c2ccccc2)nnc1SCC(=O)Nc1nccs1	16	0	2	-1
CCOc1ccc(C(=O)Nc2ccccc2N2CCOCC2)cc1	19	1	0	7
